Screening data from PubChem BioAssay.
Only some compounds are listed: those with a hit (about 1.2% of all), similar ones and a draw of the others.
PG9 binder: binds the HIV-1 gp120 antibody PG9. TR-FRET gp120-PG9 antibody binding. AID 624416. inhibition, % at 6.7 µM. actives 0.43% (n = 360,000); in the data active = inhibition above about 8.5%
PKA-R2B activ: activates the human PKA-R2B holoenzyme complex; P22694+P31323; PKA-R2B holoenzyme dissociation, Cy5-IP20 fluorescence polarization; R2B truncated from residue 108, S112A mutant; 0% DMSO only, 100% 113 µM cGMP; activation, % at 11.4 µM; actives 0.079% (n = 340,000); AID 504700;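 active = activation above a cutoff set at the mean over all compounds plus 3 SD, cut at about 18% in these data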;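 also: higher means more holoenzyme dissociation and a rise in polarization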
PKA-R1A activ: activates the PKA-R1A holoenzyme complex. activation, % at 11.4 µM. PKA-R1A dissociation, Cy5-IP20 fluorescence polarization; scaled: DMSO 0%, 113 µM cGMP 100%. AID 504707. actives 0.083% (n = 340,000). P00514+P68181;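 active = percent activation above the mean of all tested compounds plus 3 SD, cut at about 19% in these data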;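 also: higher means more PKAc released from R1A so a rise in polarization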
NR1D1 modulator: modulators of human Rev-erb alpha DNA binding | P20393 | Rev-erbα–FITC-DNA binding, fluorescence polarization, 90 min | activity, % at 10 µM | actives 0.79% (n = 370,000);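 active = activity above about 14%, limit read from the data; passing the limit was not always enough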;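 also: 0% = DMSO wells with 35 nM protein and 100% = DMSO wells with 750 nM protein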
NR1D1 mod conf: confirmation of modulators of human Rev-erb alpha DNA binding | activation, % at 25 µM | Rev-erb alpha FITC-DNA binding, fluorescence polarization, 90 min | shares compounds with NR1D1 modulator | actives 61% (n = 3,000);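 active = activation at or above a set limit, or at least 3 SD above the negative control mean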;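 also: 0% = 35 nM protein with DMSO and 100% = 750 nM protein high control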
RORg DNA counter: RORgamma DNA-binding activity, dose-response counter-screen. IC50, µM. AID 1259320. shares compounds with NR1D1 modulator. purified RORgamma protein-FITC-DNA binding, fluorescence polarization. actives 8% (n = 910);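 active = Compounds whose fitted half-maximal concentration for disrupting protein-DNA binding is below 10 micromolar; the record names Rev-erb in its text, so the target is in doubt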
The depositor's hits bear a star; · = no result given.

SMILES	PG9 binder	PKA-R2B activ	PKA-R1A activ	NR1D1 modulator	NR1D1 mod conf	RORg DNA counter
CCOC(=O)c1c(NC(=O)COC(=O)c2ccc(O)cc2)sc(C(=O)NC)c1C	0	14	0	38*	29*	·
COC(=O)[C@]12C[C@H](CC(=O)N3CCCC3)C(=O)N(CCc3ccc(OC)c(OC)c3)C1=C[C@H](C(C)(C)C)O[C@@H]2C	·	·	·	0	·	·
COc1cc(C(=O)Nc2nc3ccc4nc(C)sc4c3s2)cc(OC)c1OC	-3	-5	-9	115*	8	·
CCCc1cc(=O)n2[nH]c(NCc3ccccc3F)nc2n1	-1	11	2	2	·	·
O=C(Nc1ccc(-c2nc3cc(Cl)ccc3c(=O)o2)cc1)c1ccco1	0	-15	-2	27*	0	·
